From ChEMBL document CHEMBL2218924, “A broad activity screen in support of a chemogenomic map for kinase signalling research and drug discovery” (Biochem J, 2013)

target: T1, Aurora kinase A (Homo sapiens) (UniProt O14965); details: at 10 µM
T1 sequence (whole entry): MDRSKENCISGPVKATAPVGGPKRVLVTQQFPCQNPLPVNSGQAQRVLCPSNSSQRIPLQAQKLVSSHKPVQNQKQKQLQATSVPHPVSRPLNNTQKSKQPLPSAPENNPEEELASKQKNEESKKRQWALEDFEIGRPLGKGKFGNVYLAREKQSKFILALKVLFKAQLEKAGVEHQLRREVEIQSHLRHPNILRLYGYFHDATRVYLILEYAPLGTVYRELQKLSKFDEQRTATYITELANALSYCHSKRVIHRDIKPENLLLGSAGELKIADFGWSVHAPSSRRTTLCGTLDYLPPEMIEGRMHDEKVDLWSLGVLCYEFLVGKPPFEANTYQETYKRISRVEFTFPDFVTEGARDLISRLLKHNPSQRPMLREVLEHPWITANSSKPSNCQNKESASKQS

Structure (SMILES)	residual activity
COc1ccc(CNc2nc(N(CCO)CCO)nc3c2ncn3C(C)C)cc1	96%
O=C1NC(=O)c2c1c1c3ccccc3[nH]c1c1[nH]c3cc(Br)ccc3c21	75%
O=C1Nc2cc(Br)ccc2/C1=C1/Nc2ccccc2/C1=N\O	25%
COc1cc2ncnc(Nc3ccc(NC(=O)c4ccccc4)cc3)c2cc1OC	12%
Nc1nc(Nc2ccc(S(N)(=O)=O)cc2)nn1C(=S)Nc1c(F)cccc1F	10%
NC(=O)c1ccc2[nH]c(-c3ccc(Oc4ccc(Cl)cc4)cc3)nc2c1	86%
c1ccc(-c2n[nH]c3c2oc2ccccc23)cc1	31%
Oc1c2ccccc2c2c3c(cccc13)N=N2	2%
Cc1nc2cc3nc(-c4cccs4)cnc3cc2n1C	69%
N#CC(C#N)=C(N)/C(C#N)=C/c1ccc(O)cc1	85%
Oc1ccc(-c2nc(-c3ccc(F)cc3)c(-c3ccncc3)[nH]2)cc1	89%
Oc1ccc(Nc2nc(-c3ccc(Cl)cc3)cs2)cc1	122%
CCN(CC)C(=O)c1ccc(Nc2nc(OCC3CCCCC3)c3nc[nH]c3n2)cc1	5%
O=C(Nc1cccc(Nc2cc(Nc3cccc(C(F)(F)F)c3)ncn2)c1)C1CC1	82%
C[C@@H](N)[C@H]1CC[C@H](C(=O)Nc2ccncc2)CC1	89%
CCC(=O)Nc1ccc2ncnc(Nc3cccc(Br)c3)c2c1	127%

Structure (SMILES)	residual activity
CO[C@@H]1[C@H](N(C)C(=O)c2ccccc2)C[C@H]2O[C@]1(C)n1c3ccccc3c3c4c(c5c6ccccc6n2c5c31)C(=O)NC4	-2%
COc1cc2ncnc(N3CCN(C(=O)Nc4ccc(Oc5ccccc5)cc4)CC3)c2cc1OC	48%
Nc1cccc(-c2cc3c(Oc4cccc(O)c4)ncnc3[nH]2)c1	1%
COc1ccc(C(=O)Nc2sc3c(c2C(N)=O)CCCC3)cc1OC	96%
Cc1cncc2cccc(S(=O)(=O)N3CCCN(C(=O)CN)C[C@H]3C)c12	36%
COc1cc2ncc(-c3ccccc3)nc2cc1OC	98%
O=C1NC(=O)/C(=C\c2ccc3nccnc3c2)S1	46%
O=C1NC(=O)/C(=C/c2ccc3c(c2)OC(F)(F)O3)S1	57%
Nc1ccc2ncnc(NCCc3ccc(Oc4ccccc4)cc3)c2c1	110%
Cc1ccc(NC2=CC(=O)c3sc(C)nc3C2=O)cc1	96%
Oc1n[nH]c2nnc(-c3c(-c4ccccc4)nn4ccccc34)cc12	93%
COc1ccc(OC)c2c(=S)c3ccccc3[nH]c12	90%
N#CCCc1ccc2c(c1)-c1[nH]c3ccc([N+](=O)[O-])cc3c1CC(=O)N2	37%
Cc1cc(Nc2nc(-c3ccccc3)nc3ccccc23)n[nH]1	0%
CC(=O)c1ccc(N2CCOCC2)cc1O	100%
c1ccc(-c2n[nH]cc2-c2ccnc3ccccc23)nc1	103%
